Shown is part of a subset that was picked to be rich in hits.
GoLoco inh red = RGS12 GoLoco-Gai1 interaction inhibition; P63096; 230,000 compounds, 0.44% hits; Potency, µM (doses to about 61.6 µM), for the others: at the top dose activity, negative = inhibition, usual class: inhibitors; Gai1:RGS12 GoLoco peptide FP, rhodamine, 10 min; active = well fitted inhibition curve with a large enough effect, not every such curve was filed as active; inactive = no such curve, though single readings can be large or run the other way; note: nearly all actives have a fitted effect of over 30% in size
IMPase Li cell = membrane-permeable IMPase blocker, potentiated with lithium | CHO-M1 cells, IP1 TR-FRET (IP-One), carbachol + lithium | Potency, µM (titrated, usually from 59.4 µM), inactives show top-dose activity, negative = IMPase inhibition, hits mostly inhibitors | 210,000 compounds, 0.35% hits | AID 1457;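 note: IP1 builds up when IMPase is blocked and the TR-FRET signal falls; plate controls were basal vehicle for no effect and high inhibitor control for full effect; nearly all actives have a fitted effect of over 50% in size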
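CHO cells stably expressing M1 receptor (2000/well, cultured 16–30 h) treated 30 min at 37C with compound plus low lithium. Cytosolic IP1 by TR-FRET (665/620 ratio and 620 channel) after 10 min lysis; AC50 by Hill fit.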
Tb PFK block = blocks T. brucei phosphofructokinase; T. brucei PFK, ADP-Glo luminescence; Potency, µM (series often up to 57.5 µM), inactives show at the highest dose activity, negative = inhibition, hits mostly inhibitors; 330,000 compounds, 0.17% hits; AID 485367;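 note: 0% = uninhibited 1x PFK enzyme wells and -100% = no-enzyme wells; nearly all actives have a fitted effect of over 60% in size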
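Activity is normalized to no-enzyme wells (full inhibition) and 1.25 nM enzyme wells (no inhibition). Reaction: 0.5 mM F6P, 0.1 mM ATP, 45 min RT, ADP-Glo luminescence; concentration-response curves fitted and classed by quality.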
MBNL1-CUG inh = MBNL1-poly(CUG) RNA binding inhibition; TR-FRET MBNL1-His/biotin-(CUG)12 binding, 665/545 ratio; 280,000 compounds, 0.036% hits; Q9NR56; Potency, µM (highest dose often 57.5 µM), for the others: top-dose activity change, negative = inhibition, hits mostly inhibitors; active = well fitted inhibition curve with a large enough effect in the signal ratio, with a control signal flat, not every such curve was filed as active; inconclusive = small, poorly fitted or top-dose-only effect, or effect the other way, or a change in a side signal; inactive = no such curve, though single readings can be large or run the other way; the % refers to the signal ratio
Target sequence (Q9NR56 whole entry, looked up): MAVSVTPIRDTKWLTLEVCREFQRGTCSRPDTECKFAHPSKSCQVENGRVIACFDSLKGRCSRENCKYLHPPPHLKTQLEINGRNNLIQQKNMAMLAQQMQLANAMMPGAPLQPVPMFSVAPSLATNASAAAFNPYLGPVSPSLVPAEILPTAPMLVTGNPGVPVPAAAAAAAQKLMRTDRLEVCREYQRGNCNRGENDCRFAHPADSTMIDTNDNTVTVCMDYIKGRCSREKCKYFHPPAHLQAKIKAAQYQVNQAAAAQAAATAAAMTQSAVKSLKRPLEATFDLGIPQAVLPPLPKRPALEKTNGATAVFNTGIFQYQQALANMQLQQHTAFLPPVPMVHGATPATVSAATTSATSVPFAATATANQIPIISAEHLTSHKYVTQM
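Compound titration spanned 92 nM–58 uM against the MBNL1-His/biotin-(CUG)12 complex. After 60 min at room temperature with 5 nM streptavidin-XL665 and 0.055 ng/ul terbium anti-His, ratiometric 665/545 nm emission (Ex 340 nm) normalized to controls.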
NPSR antagonist = blocks cAMP signaling of the human neuropeptide S receptor; CHO-NPSR cells, cAMP TR-FRET, antagonist mode; 220,000 compounds, 1% hits; Potency, µM (doses to about 38.3 µM), inactives show at the top dose activity change, negative = inhibition, most hits filed as inhibitors; Q6W5P4; note: nearly all actives have a fitted effect of over 50% in size
Target sequence (Q6W5P4 whole entry, looked up): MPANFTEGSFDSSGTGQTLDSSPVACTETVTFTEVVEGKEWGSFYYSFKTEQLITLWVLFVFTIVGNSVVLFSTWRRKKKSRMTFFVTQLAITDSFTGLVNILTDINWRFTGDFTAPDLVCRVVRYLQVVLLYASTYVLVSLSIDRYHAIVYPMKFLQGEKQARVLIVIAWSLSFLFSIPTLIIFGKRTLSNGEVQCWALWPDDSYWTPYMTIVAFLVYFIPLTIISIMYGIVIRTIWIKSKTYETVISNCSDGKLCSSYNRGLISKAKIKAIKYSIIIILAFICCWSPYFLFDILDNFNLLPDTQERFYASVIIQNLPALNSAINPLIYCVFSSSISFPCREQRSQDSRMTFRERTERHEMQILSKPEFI
* marks the source's active call; other numbers are inactive results; ? = inconclusive; · = not tested or not shown; ! = not active in a repeat; [ ] = remark or other dose. Unless noted, calls come from the whole dose curve; as a rule, active = well fitted curve in the direction sought with a large enough effect; inconclusive = small, poorly fitted or top-dose-only effect, or another doubt; inactive = no such curve, though single readings can be large; an effect the other way counts as inactive or inconclusive. Unless noted, % is set by controls: 0 for no effect and ±100 for the full control effect; potency is the fitted concentration of half-maximal effect.

SMILES	GoLoco inh red	IMPase Li cell	Tb PFK block	MBNL1-CUG inh	NPSR antagonist
O=c1c2[nH]c3ccc(Br)cc3c2ncn1CCCn1ccnc1	-4.9%	5.62µM*	-0.7%	40.0%	-3.7%[46.1 µM]
C#CCOC(=O)[C@H](N)CC(N)=O	1.7%[14.2 µM]	-1.2%	·	·	·
Cc1ccccc1-c1nc(P(=O)(c2ccccc2)c2ccccc2)c(N2CCOCC2)o1	2.8%	·	-5.0%	-6.5%	50.7%
CCCCOC(=O)NS(=O)(=O)c1sc(CC(C)C)cc1-c1ccc(Cn2c(CC)nc3c(C)cc(C)nc32)cc1	2.9%	11.0%	2.8%	·	12.6µM*
Cc1ccc(C)c(NC(=O)c2cc3c([nH]c4ccccc43)c(C)n2)c1	14.3%	11.2µM*	-1.5%	-18.9%	6.9%[46.1 µM]
O=C(C1=C(O)C(=O)N(CCN2CCOCC2)C1c1cccc(Br)c1)c1cc2ccccc2o1 (stereo not drawn)	·	·	-1.7%	233.9%	·
CCCOc1ccc(-c2nn(-c3ccccc3)cc2/C=C2\SC(N)=NC2=O)cc1	2.1%	?	-0.3%	·	3.98µM*
COc1ccccc1C1C(C(=O)c2cc3ccccc3o2)=C(O)C(=O)N1CCN(C)C (stereo not drawn)	12.3%	8.91µM*	-6.2%	?	16.8%[46.1 µM]
Cc1ccc(S(=O)(=O)Oc2ccc(N=Nc3ccc(-c4ccc(N=Nc5c(O)ccc6cc(S(=O)(=O)O)cc(S(=O)(=O)O)c56)c(C)c4)cc3C)cc2)cc1	151.6%	-0.3%	·	·	·
O=C(Nc1ccon1)Nc1ccc(F)cc1F	·	·	-5.4%	2.6%	·
c1ccc2c(c1)CC/C2=N/Nc1nc2ccccc2[nH]1	6.3%	31.0%	2.0%	-1.6%	7.94µM*
N#Cc1c(N)nc(SCC(=O)C23CC4CC(CC(C4)C2)C3)c(C#N)c1-c1ccc(Cl)cc1	13.5%	3.55µM*	-1.1%	212.6%	3.16µM*
COc1ccc(CCn2c(C)cc(C(=O)CN3C(=O)C(=O)N(C4CCCC4)C3=O)c2C)cc1OC	·	·	7.9%	·	·
C=COCCNC(=O)Nc1ccc(Cl)c(Cl)c1	6.6%	16.2%	15.1µM*	?	-3.2%[46.1 µM]
COc1ccc(S(=O)(=O)Nc2ccccc2SC)cc1C	-1.5%	11.2µM*	4.1%	-4.4%	-22.1%[46.1 µM]
O[C@H]1[C@H]2c3cc4c(cc3CN3CCC(=C[C@@H]1O)[C@H]23)OCO4	-3.3%	-2.9%	·	·	·
COc1cc(C2C=C(C34CC5CC(CC(C5)C3)C4)NC(=S)N2)cc(OC)c1OC (stereo not drawn)	-1.4%	28.7%[38.3 µM]	0.2%	-5.8%	10µM*
CC(C)CC(=O)Nc1ccnn1C1CCN(C(=O)c2ccc(F)cc2Cl)CC1	·	·	-10.6%	-5.5%	·
Cc1cc(C)cc(N=C2NC(=O)/C(=C/c3cccs3)S2)c1	1.78µM*	4.8%	-1.2%	-9.0%	-11.7%
CCOc1cc(/C=C2/C(=O)ON=C2C)ccc1OCc1ccccc1F	41.8%	26.4%[38.3 µM]	-0.3%	-3.1%	15.8µM*
COc1cc2c(cc1OC)C(COc1cccc(C(F)(F)F)c1)NCC2 (stereo not drawn)	·	·	4.3%	-0.9%	·
O=C(Cc1ccccc1[N+](=O)[O-])NNC(=O)c1cccs1	·	·	8.5%	·	·
Cc1cccc2cc(C#N)c(SCC(=O)NCC3CCCO3)nc12 (stereo not drawn)	-12.1%	0.2%	-2.7%	-6.4%	?
C#CCn1cc(/C=N/Nc2nc3ccccc3[nH]2)c2ccccc21	-0.7%	12.4%	0.0%	-6.8%	12.6µM*
Cc1cccc(C)c1NC(=O)CCCCCC1NC(=O)NC1C (stereo not drawn)	2.3%	-0.3%	1.5%	0.708µM*	17.7%
SMILES	GoLoco inh red	IMPase Li cell	Tb PFK block	MBNL1-CUG inh	NPSR antagonist
Cc1ccc(-n2c(N)c(C#N)c(-c3ccc(Cl)cc3)c(C#N)c2=O)cc1	-12.6%	28.2µM*	2.2%	?	?
O=C(/C=C/c1ccco1)NC(=S)Nc1ccc(O)c(-c2nc3ccccc3s2)c1	11.1%	3.1%	-20.4%	-9.2%	1µM*
CCc1cc2cc3c(cc2nc1SCC(=O)Nc1nnc(C)s1)OCCO3	-2.3%	12.6µM*	2.5%	7.3%	-6.7%[46.1 µM]
Cc1cc(C)cc(NC(=O)C2CCCN2S(=O)(=O)c2ccc3c(c2)n(C)c(=O)c(=O)n3C)c1 (stereo not drawn)	·	·	-3.7%	2.8%	·
O=C(O)c1cc(-c2ccco2)nc2ccc(Br)cc12	-10.7%	10µM*!	-0.1%	30.6%	6.31µM*!
CCOc1ccc(C2Nc3ccc4ccccc4c3-c3c2c(=O)oc2ccccc32)cc1 (stereo not drawn)	-4.6%	5.3%[38.3 µM]	-4.8%	1.2%	10µM*
Cc1cc(C)c(C)c(S(=O)(=O)NCCCN2CCCC2=O)c1C	·	·	1.6%	0.5%	·
COc1ccc(CCNC(=O)COc2cccc(-n3cnnn3)c2)cc1	·	·	-0.7%	·	·
COc1ccc(CN2CCC(N(CCc3ccccc3)Cc3ccccc3)CC2)c(OC)c1	-3.8%	13.5%	-0.6%	-17.9%	7.94µM*
CCOC(=O)c1cc(C(=O)OCC)c2cc(Br)ccc2n1	5.8%	10µM*	0.4%	?	-11.4%[46.1 µM]
COc1ccc(S(=O)(=O)N(C)C[C@@H]2Oc3c(NS(=O)(=O)c4cn(C)cn4)cccc3C(=O)N([C@@H](C)CO)C[C@@H]2C)cc1	·	·	0.5%	·	·
Cc1ccc(-c2csc(NC(=S)NC(=O)/C=C/c3ccco3)n2)cc1	7.9%	10.7%[38.3 µM]	-19.0%	-3.8%	10µM*
O=C(c1ccncc1)N1CCN(S(=O)(=O)c2ccccc2F)CC1	·	·	1.0%	·	·
O=C1OC2(c3ccc(O)cc3Oc3cc(O)ccc32)c2ccccc21	0.794µM*	-9.5%	·	·	·
CC12CCC(C[N+](C)(C)C1)C2(C)C (stereo not drawn)	8.91µM*	0.7%	-1.0%	0.3%	24.0%
N#CCCn1c(=O)c(-c2ccc(Cl)cc2)nc2cnc(Oc3cccc(Cl)c3)nc21	9.2%	11.2µM*	·	·	·
CC1=NN(c2ccccc2)C(=O)/C1=C/C=C/c1ccccc1	-2.7%	12.3%	-5.2%	7.4%	-48.9%
COc1ccc(N2CC(C(=O)NCCc3ccc(OC)c(OC)c3)CC2=O)cc1 (stereo not drawn)	-1.6%	0.2%[38.3 µM]	-1.6%	-3.1%	7.5%[46.1 µM]
Cc1nc(-c2ccc(C(=O)Nc3cc(S(N)(=O)=O)ccc3C)cc2)cs1	·	·	2.8%	119.8%	·
COc1ccc(CNC(=O)CN(C(=O)c2csnn2)c2cccc3ccccc23)cc1	·	·	0.7%	1.9%	·
CC(C)(C)c1ccc(C2CC2C(=O)N/N=C\c2ccc[nH]2)cc1 (stereo not drawn)	11.5%	14.5%	0.8%	4.0%	53.1%
COc1ccc(OC)c(N=c2oc3cc(O)ccc3cc2C(N)=O)c1	17.8µM*	25.7%[38.3 µM]	0.0%	?	?
O=C(OCn1ncc(Br)c(Br)c1=O)c1c(F)cccc1F	-7.0%	8.91µM*	0.0%	?	2.51µM*
COc1cc(Cl)cc(CN2CCC(CCC(=O)NC3CC3)CC2)c1OC	·	·	-3.8%	-9.3%	·
